{"source": "the supplement of paper PMC7695840", "note": "Where a name gives a salt, the structure may show the parent alone."}
{"test_system": "Staphylococcus aureus MW2 (mecA+)", "assay": "normalized DsRed fluorescence (growth of mecA+ strain) (fraction of control range); higher = more growth of mecA+ strain", "conditions": "compound concentration: 150 uM; cefoxitin: subinhibitory; fluorescent label: DsRed", "method_in_brief": "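Two pre-induced S. aureus MW2 strains, one with the gene labeled by DsRed and one lacking it labeled by GFP, were mixed 1:1 in LB with a subinhibitory antibiotic dose set daily. The mix went at 5 µL/well onto 150 μM compound (1.5% DMSO) in 1536-well plates, single replicate, and grew unshaken 20 h at 37 °C, 90% humidity. DsRed (540/590) and GFP (485/520) values were scaled per plate between single-strain control medians, and plates with high untreated ratios or rows with DsRed/GFP >10 were left out.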"}
{"smiles": "CCc1cc(C(N)=S)ccn1", "normalized DsRed fluorescence": 0.65}
{"smiles": "C#CCN[C@@H]1CCc2ccccc21", "normalized DsRed fluorescence": 0.693}
{"smiles": "CC(C)(C)NC[C@H](O)COc1ccccc1C1CCCC1", "normalized DsRed fluorescence": 0.586}
{"smiles": "COc1ccc2c(c1OC)C(=O)O[C@@H]2[C@H]1c2c(cc3c(c2OC)OCO3)CCN1C", "normalized DsRed fluorescence": 0.698}
{"smiles": "CCCc1nc(C(C)(C)O)c(C(=O)OCc2oc(=O)oc2C)n1Cc1ccc(-c2ccccc2-c2nnn[nH]2)cc1", "normalized DsRed fluorescence": 0.605}
{"smiles": "O=C1CN2Cc3c(ccc(Cl)c3Cl)N=C2N1", "normalized DsRed fluorescence": 0.896}
{"smiles": "COc1cc2nccc(Oc3ccc(NC(=O)NC4CC4)c(Cl)c3)c2cc1C(N)=O", "note": "[E7080 (Lenvatinib)]", "normalized DsRed fluorescence": 0.638}
{"smiles": "O=C(c1ccccc1)c1ccc2n1CCC2C(=O)O", "note": "(centres undefined)", "normalized DsRed fluorescence": 0.711}
{"smiles": "Cc1nnc(C(=O)NC(C)(C)c2nc(C(=O)NCc3ccc(F)cc3)c(O)c(=O)n2C)o1", "note": "[Raltegravir (MK-0518)]", "normalized DsRed fluorescence": 0.507}
{"smiles": "COc1ccc2c(c1)C(=O)N(CCc1ccc(S(=O)(=O)NC(=O)NC3CCCCC3)cc1)C(=O)C2(C)C", "note": "[Gliquidone]", "normalized DsRed fluorescence": 0.134}
{"smiles": "NCCc1c[nH]cn1", "normalized DsRed fluorescence": 0.661}
{"smiles": "NS(=O)(=O)c1cc2c(cc1Cl)N=CNS2(=O)=O", "normalized DsRed fluorescence": 0.683}
{"smiles": "COc1ccc(CN(CCN(C)C)c2ncccn2)cc1", "normalized DsRed fluorescence": 0.813}
{"smiles": "Cc1cccc(C)c1NC(=O)C(C)N", "note": "(centres undefined)", "normalized DsRed fluorescence": 0.486}
{"smiles": "CC(Oc1c(Cl)cccc1Cl)C1=NCCN1", "note": "(centres undefined)", "normalized DsRed fluorescence": 0.569}
{"smiles": "NS(=O)(=O)Cc1noc2ccccc12", "note": "[Zonisamide]", "normalized DsRed fluorescence": 0.893}
{"smiles": "NS(=O)(=O)c1cc2c(cc1C(F)(F)F)NCNS2(=O)=O", "normalized DsRed fluorescence": 0.753}
{"smiles": "Nc1nc2ccc(OC(F)(F)F)cc2s1", "normalized DsRed fluorescence": 0.37}
{"smiles": "CC(C)[C@H](N)C(=O)OCCOCn1cnc2c(=O)nc(N)[nH]c21", "note": "[Valaciclovir HCl]", "normalized DsRed fluorescence": 0.782}
{"smiles": "CCC(C)CCCCC(=O)NC(CCN)C(=O)NC(C(=O)NC(CCN)C(=O)NC1CCNC(=O)C(C(C)O)NC(=O)C(CCN)NC(=O)C(CCN)NC(=O)C(CC(C)C)NC(=O)C(Cc2ccccc2)NC(=O)C(CCN)NC1=O)C(C)O", "note": "(centres undefined)", "normalized DsRed fluorescence": 1.05}
{"smiles": "CN1C2CCCC1CC(NC(=O)c1nn(C)c3ccccc13)C2", "note": "(centres undefined)", "normalized DsRed fluorescence": 0.441}
{"smiles": "CC12CC3CC(C)(C1)CC(N)(C3)C2", "normalized DsRed fluorescence": 0.672}
{"smiles": "CC(=O)[C@@]1(O)CC[C@H]2[C@@H]3CCC4=CC(=O)CCC4=C3[C@@H](c3ccc(N(C)C)cc3)C[C@@]21C", "note": "[Ulipristal]", "normalized DsRed fluorescence": 0.967}
{"smiles": "CCN(CC)CC#CCOC(=O)C(O)(c1ccccc1)C1CCCCC1", "note": "(centres undefined)", "normalized DsRed fluorescence": 0.796}
{"smiles": "CC(N/C(=N\\C#N)Nc1ccncc1)C(C)(C)C", "note": "(centres undefined)", "normalized DsRed fluorescence": 1.44}
{"smiles": "COC(=O)[C@@H]1CC2=CC(=O)CC[C@]2(C)[C@@]23O[C@@H]2C[C@@]2(C)[C@@H](CC[C@@]24CCC(=O)O4)[C@H]13", "note": "[Eplerenone]", "normalized DsRed fluorescence": 0.645}
{"smiles": "O=c1ccn([C@@H]2O[C@H](CO)[C@@H](O)[C@H]2O)c(=O)[nH]1", "note": "[Uridine]", "normalized DsRed fluorescence": 0.849}
{"smiles": "Cc1cc2c(s1)Nc1ccccc1N=C2N1CCN(C)CC1", "normalized DsRed fluorescence": 0.803}
{"smiles": "CCN1CCC[C@H]1CNC(=O)c1cc(S(N)(=O)=O)ccc1OC", "note": "[Levosulpiride (Levogastrol)]", "normalized DsRed fluorescence": 0.695}
{"smiles": "CC1=C(/C=C/C(C)=C/C=C/C(C)=C\\C(=O)O)C(C)(C)CCC1", "normalized DsRed fluorescence": 0.671}
{"smiles": "CNC(C)C1CCC(N)C(OC2C(N)CC(N)C(OC3OCC(C)(O)C(NC)C3O)C2O)O1", "note": "(centres undefined)", "normalized DsRed fluorescence": 0.522}
{"smiles": "COCCCOc1cc(C[C@@H](C[C@H](N)[C@@H](O)C[C@H](C(=O)NCC(C)(C)C(N)=O)C(C)C)C(C)C)ccc1OC", "normalized DsRed fluorescence": 0.717}
{"smiles": "C1CNCCN1", "normalized DsRed fluorescence": 0.885}
{"smiles": "CCCc1nc2c(C)cc(-c3nc4ccccc4n3C)cc2n1Cc1ccc(-c2ccccc2C(=O)O)cc1", "normalized DsRed fluorescence": 0.194}
{"smiles": "c1ccc([C@H]2CN3CCSC3=N2)cc1", "normalized DsRed fluorescence": 0.535}
{"smiles": "CCOC(=O)C1=C[C@]2(CC)CCCN3CCc4c(n1c1ccccc41)[C@@H]32", "normalized DsRed fluorescence": 0.554}
{"smiles": "Clc1ccc2c(c1)C(N1CCNCC1)=Nc1ccccc1O2", "normalized DsRed fluorescence": 1.74}
{"smiles": "Cc1cnc(NC(=O)C2=C(O)c3ccccc3S(=O)(=O)N2C)s1", "normalized DsRed fluorescence": 0.469}
{"smiles": "NC(N)=Nc1nc(CSCC/C(N)=N/S(N)(=O)=O)cs1", "normalized DsRed fluorescence": 0.755}
